# Assay results taken from PubChem BioAssay (NCATS).
# Records with an inconclusive call do not appear. Where a call stands in place of a potency, no number is given. Calls of active or inactive are those of the source. Unless noted, the call rests on the fitted dose curve; in most records, active means well fitted curve in the direction sought with a large enough effect; inconclusive means small, poorly fitted or top-dose-only effect, or another doubt; inactive means no such curve, though single readings can be large; an effect the other way counts as inactive or inconclusive. Where a SMILES comes first, the peptide text is derived from it. [ ]: non-standard residue; d: D form. pGlu = O=C1CC[C@@H](C(=O)O)N1
# Key:
# [1] = Primary qHTS for inhibitors of nuclear receptor binding SET domain protein 2 (NSD2) in an isogenic RCH-ACV NSD2 p.E1099K mutant (9B) (AID 1645876); further: nearly all actives have a fitted effect of over 70% in size; further: potency means the concentration at half of the fitted maximal effect
# [2] = biological target: Glutathione peroxidase 1 (Homo sapiens) (UniProt P07203); test: Primary qHTS Assay for Inhibitors of Recombinant Selenoprotein Glutathione Peroxidase 1 (GPX1) (AID 1845191); further: nearly all actives have a fitted effect of over 65% in size; further: potency means the concentration at half of the fitted maximal effect
# Glutathione peroxidase 1 (Homo sapiens), sequence (P07203 whole entry, looked up): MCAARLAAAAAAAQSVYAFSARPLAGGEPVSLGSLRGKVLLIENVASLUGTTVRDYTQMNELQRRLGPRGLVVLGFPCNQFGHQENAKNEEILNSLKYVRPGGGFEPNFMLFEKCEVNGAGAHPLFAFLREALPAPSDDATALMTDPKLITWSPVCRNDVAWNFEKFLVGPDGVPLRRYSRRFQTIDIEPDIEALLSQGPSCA
# Summary of the method: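 NADPH consumption tracked by fluorescence at 340/450 nm between t=0 and t=15 min, room temperature. Final mix: 10 nM GPX1, 100 nM glutathione reductase, 1 mM GSH, 0.5 mM NADPH, 0.5 mM cumene hydroperoxide, 0.01% BSA; 30 min compound–enzyme preincubation.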
# [3] = biological target: Phospholipid hydroperoxide glutathione peroxidase GPX4 (Homo sapiens) (UniProt P36969); test: Primary qHTS Assay for Inhibitors of Recombinant Selenoprotein Glutathione Peroxidase 4 (GPX4) (AID 1845192); further: nearly all actives have a fitted effect of over 65% in size
# Phospholipid hydroperoxide glutathione peroxidase GPX4 (Homo sapiens), sequence (P36969 whole entry, looked up): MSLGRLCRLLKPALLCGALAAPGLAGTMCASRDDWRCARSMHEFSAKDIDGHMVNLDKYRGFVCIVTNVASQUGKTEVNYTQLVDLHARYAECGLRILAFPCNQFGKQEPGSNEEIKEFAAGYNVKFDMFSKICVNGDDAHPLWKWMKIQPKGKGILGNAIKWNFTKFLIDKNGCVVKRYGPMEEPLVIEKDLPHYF
# Summary of the method: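 NADPH consumption followed by fluorescence at 340/450 nm, t=0 and after 15 min at room temperature. Reaction started with cumene hydroperoxide (0.5 mM final) after 30 min compound–GPX4 preincubation; final 200 nM GPX4, 100 nM GR, 1 mM GSH, 0.5 mM NADPH.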
# [4] = NCATS anti-infectives library activity on HEK293 viability as a counter-qHTS vs the C. elegans viability qHTS (AID 1745854)
# Summary of the method: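 CellTiter-Glo luminescence, read on a CCD imager, scored viability of HEK293 cells after 24 hr compound exposure at 37C. Library tested in several concentrations, 1:5 steps, up to 41.7 uM; digitonin served as control.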
# [5] = biological target: Catechol O-methyltransferase (Homo sapiens) (UniProt P21964); test: Confirmatory Screen for Target Class Profiling of Small Molecule Inhibitors of Methyltransferases (AID 1745852; calls by dose curve); settings: MTase-Glo luminescence, SAH detection, recombinant enzyme; measured here: COMT max response; stronger effect = lower value
# Catechol O-methyltransferase (Homo sapiens), sequence (P21964 whole entry, looked up): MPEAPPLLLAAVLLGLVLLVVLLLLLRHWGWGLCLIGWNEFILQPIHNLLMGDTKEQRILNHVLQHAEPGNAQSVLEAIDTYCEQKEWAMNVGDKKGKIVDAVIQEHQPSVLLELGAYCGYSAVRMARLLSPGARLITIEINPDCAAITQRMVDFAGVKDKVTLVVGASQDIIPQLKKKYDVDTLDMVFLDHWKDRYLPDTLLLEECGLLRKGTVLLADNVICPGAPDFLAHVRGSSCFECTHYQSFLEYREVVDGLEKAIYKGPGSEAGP
# [6] = biological target: Guanidinoacetate N-methyltransferase (Homo sapiens) (UniProt Q14353); test: as above; settings: MTase-Glo luminescence, SAH detection, recombinant enzyme; at 57.3 µM (top of the series)
# [7] = biological target: Nicotinamide N-methyltransferase (Homo sapiens) (UniProt P40261); test: as above; settings: MTase-Glo luminescence, SAH detection, recombinant enzyme; measured here: NNMT max response; stronger effect = lower value
# Nicotinamide N-methyltransferase (Homo sapiens), sequence (P40261 whole entry, looked up): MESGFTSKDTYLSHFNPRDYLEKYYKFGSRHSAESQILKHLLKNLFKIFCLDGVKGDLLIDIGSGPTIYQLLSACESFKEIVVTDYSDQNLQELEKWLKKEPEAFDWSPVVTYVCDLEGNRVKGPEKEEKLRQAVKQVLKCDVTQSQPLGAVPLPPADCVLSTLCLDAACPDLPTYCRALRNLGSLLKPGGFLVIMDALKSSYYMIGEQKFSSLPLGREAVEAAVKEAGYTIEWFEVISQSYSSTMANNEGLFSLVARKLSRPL
# [8] = biological target: Phenylethanolamine N-methyltransferase (Homo sapiens) (UniProt P11086); test: as above; settings: MTase-Glo luminescence, SAH detection, recombinant enzyme; measured here: PNMT max response; stronger effect = lower value
# Phenylethanolamine N-methyltransferase (Homo sapiens), sequence (P11086 whole entry, looked up): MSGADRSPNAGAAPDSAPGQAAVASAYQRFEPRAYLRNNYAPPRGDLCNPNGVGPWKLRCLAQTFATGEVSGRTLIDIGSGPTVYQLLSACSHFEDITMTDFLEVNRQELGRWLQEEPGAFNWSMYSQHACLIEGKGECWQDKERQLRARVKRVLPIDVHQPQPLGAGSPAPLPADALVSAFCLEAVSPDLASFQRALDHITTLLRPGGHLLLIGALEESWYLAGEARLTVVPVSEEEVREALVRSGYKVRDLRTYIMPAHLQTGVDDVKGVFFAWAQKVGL
# [9] = biological target: Metallo-beta-lactamase type 2 (Klebsiella pneumoniae) (UniProt C7C422); test: qHTS to identify inhibitors of the New Delhi Metallo-beta-lactamase (NDM): assay validation screen against the NCATS LOPAC Collection (AID 1794843);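 further: nitrocefin turnover by NDM-1 measured as 485 nm absorbance at plateau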
# Metallo-beta-lactamase type 2 (Klebsiella pneumoniae), sequence (C7C422 whole entry, looked up): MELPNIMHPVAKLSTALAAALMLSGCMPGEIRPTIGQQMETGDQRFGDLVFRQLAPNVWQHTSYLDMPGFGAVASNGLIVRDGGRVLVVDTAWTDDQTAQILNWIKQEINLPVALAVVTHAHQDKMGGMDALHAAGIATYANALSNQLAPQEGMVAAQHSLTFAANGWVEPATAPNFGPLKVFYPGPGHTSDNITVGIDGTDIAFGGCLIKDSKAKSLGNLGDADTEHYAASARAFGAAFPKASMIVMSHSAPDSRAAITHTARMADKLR
# Summary of the method: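 NDM-1 at 2 nM final in 50 mM HEPES pH 7.0, 1 uM ZnSO4, 0.01% Tween20, preincubated with LOPAC compounds pinned in DMSO; 50 uM nitrocefin (stock) added. Hydrolysis read as absorbance at 485 nm in the plateau phase.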
# [10] = Primary qHTS for inhibitors of nuclear receptor binding SET domain protein 2 (NSD2) in an RCH-ACV wild type WT cells (2C) (AID 1645877); further: nearly all actives have a fitted effect of over 70% in size; further: potency means the concentration at half of the fitted maximal effect
smiles,measurement,setting,value
CO[C@@]1(NC(=O)CSC[C@@H](N)C(=O)O)C(=O)N2C(C(=O)O)=C(CSc3nnnn3C)CS[C@@H]21,Potency,[1],inactive
same,Potency,[2],22.7 µM (active)
CN(C)CCN(Cc1ccsc1)c1ccccn1,Potency,[1],inactive
same,Potency,[2],inactive
same,Potency,[3],inactive
Nc1nc(=O)n([C@@H]2O[C@H](CO)[C@@H](O)[C@@H]2F)cc1I,Potency,[1],1.68 µM (active)
same,Potency,[4],inactive
Cc1cc(O)c2c(O)c3c(O)cccc3cc2c1,Potency,[1],inactive
same,Potency,[2],inactive
same,Potency,[3],inactive
O=C(Nc1ccc(Cl)cc1)Nc1ccc(Cl)c(C(F)(F)F)c1,Potency,[1],4.22 µM (active)
same,Potency,[2],inactive
CN1CCC(=C2c3ccccc3CCc3cccnc32)CC1,Potency,[1],inactive
same,Potency,[2],inactive
same,Potency,[3],inactive
COc1cc(NS(=O)(=O)c2ccc(N)cc2)nc(C)n1,Potency,[1],inactive
same,Potency,[2],inactive
same,Potency,[3],inactive
Cc1nc(C2CCCCC2)c(-c2ccc(S(N)(=O)=O)c(F)c2)o1,Potency,[1],11.9 µM (active)
same,Potency,[2],inactive
same,Potency,[3],inactive
CC(C)(C)CC(=O)OCC(=O)[C@@]1(O)CC[C@H]2[C@@H]3CCC4=CC(=O)C=C[C@]4(C)[C@H]3[C@@H](O)C[C@@]21C,Potency,[1],21.1 µM (active)
same,Potency,[2],inactive
same,Potency,[3],inactive
CCOC(=O)NNc1ccc(N(CC)CC(C)O)nn1 (configuration not stated),Potency,[1],inactive
same,Potency,[2],inactive
same,Potency,[3],inactive
Cc1c(C)c2c(c(C)c1OC(=O)CCC(=O)OCCO)CC[C@@](C)(CCC[C@H](C)CCC[C@H](C)CCCC(C)C)O2,Potency,[1],21.1 µM (active)
same,Potency,[2],inactive
same,Potency,[3],inactive
CC(C)(Oc1ccc(Cl)cc1)C(=O)OCCCOC(=O)C(C)(C)Oc1ccc(Cl)cc1,Potency,[1],inactive
same,Potency,[2],inactive
CN(C)c1cc2c(Nc3ccc4c(cnn4Cc4ccccc4)c3)ncnc2cn1,Potency,[1],23 µM (active)
same,activity,[5],5.63%
same,"activity change, negative = inhibition",[6],6.38%
same,activity,[7],-16.7%
same,activity,[8],-3.6%
same,outcome,[9],inactive
same,Potency,[2],inactive
same,Potency,[3],inactive
CNC(=O)c1c(I)c(NC(C)=O)c(I)c(C(=O)O)c1I,Potency,[1],inactive
same,Potency,[2],inactive
CC(C(=O)O)c1ccc(/C=C2\CCCCC2=O)cc1 (configuration not stated),Potency,[1],inactive
same,Potency,[2],inactive
CCOC(=O)O[C@]1(C(=O)OCCl)CC[C@H]2[C@@H]3CCC4=CC(=O)C=C[C@]4(C)[C@H]3[C@@H](O)C[C@@]21C,Potency,[1],inactive
same,Potency,[2],inactive
same,Potency,[3],inactive
CCCCNc1ccc(C(=O)OCCN(CC)CC)cc1,Potency,[1],inactive
same,Potency,[2],inactive
same,Potency,[3],inactive
CN(C(=O)C(Cl)Cl)c1ccc(OC(=O)c2ccco2)cc1,Potency,[1],inactive
same,Potency,[2],inactive
same,Potency,[3],inactive
COc1ccccc1N1CCN(CCN2C(=O)CC3(CCCC3)CC2=O)CC1,Potency,[1],inactive
same,outcome,[9],inactive
same,Potency,[2],inactive
same,Potency,[3],inactive
C[C@@H](C1=C(CCN(C)C)Cc2ccccc21)c1ccccn1,Potency,[1],inactive
same,Potency,[2],inactive
same,Potency,[3],inactive
O=C1NC(c2cccc([N+](=O)[O-])c2)=CCN1c1ccccc1O,Potency,[1],inactive
same,outcome,[9],inactive
same,Potency,[2],inactive
same,Potency,[3],inactive
NS(=O)(=O)c1cc2c(cc1Cl)CN(C1CCCCC1)C2=O,Potency,[1],inactive
same,Potency,[2],inactive
same,Potency,[3],inactive
CCOC(=O)C1=C(C)NC(C)=C(C(=O)OCC)C1c1ccccc1/C=C/C(=O)OC(C)(C)C,Potency,[1],21.1 µM (active)
same,Potency,[2],inactive
same,Potency,[3],inactive
CCNC(=O)[C@@H]1CCCN1C(=O)[C@H](CCCN=C(N)N)NC(=O)[C@H](CC(C)C)NC(=O)CNC(=O)[C@H](Cc1ccc(O)cc1)NC(=O)[C@H](CO)NC(=O)[C@H](Cc1c[nH]c2ccccc12)NC(=O)[C@H](Cc1cnc[nH]1)NC(=O)[C@@H]1CCC(=O)N1 ([pGlu]HWSYGLRP-NHEt),Potency,[10],inactive
N#C/C(=C1/SC[C@@H](c2ccc(Cl)cc2Cl)S1)n1ccnc1,Potency,[1],13.3 µM (active)
same,Potency,[2],inactive
same,Potency,[3],inactive
CC(=O)Nc1c(I)c(NC(C)=O)c(I)c(C(=O)O)c1I,Potency,[1],inactive
same,Potency,[2],inactive
same,Potency,[3],inactive
Cc1ccc(Cl)c(OCC(O)CNC(C)(C)C)c1 (configuration not stated),Potency,[1],inactive
same,Potency,[2],inactive
same,Potency,[3],inactive
CCN1C(=O)c2ccccc2C1Nc1ccc(OCCN2CCCCC2)cc1 (configuration not stated),Potency,[1],inactive
same,activity,[5],-0.796%
same,"activity change, negative = inhibition",[6],1.78%
same,activity,[7],1.49%
same,activity,[8],0.197%
same,Potency,[2],inactive
same,Potency,[3],inactive
CC1CN(c2cc3c(cc2F)c(=O)c(C(=O)O)cn3-c2ccc(F)cc2F)CCN1 (configuration not stated),"activity change, negative = viability loss",[1],4.46% [at 4.96 µM] (inactive)
same,Potency,[3],inactive
CC(C)=CCC/C(C)=C/CC/C(C)=C/CCC(=O)OC/C=C(\C)CCC=C(C)C,Potency,[1],inactive
same,Potency,[2],inactive
CC(C)(C)C(O)/C=C/c1ccc2c(c1)OCO2 (configuration not stated),Potency,[1],inactive
same,Potency,[2],inactive
same,Potency,[3],inactive
CC1(C)S[C@@H]2[C@H](NC(=O)C(c3ccccc3)S(=O)(=O)O)C(=O)N2[C@H]1C(=O)O (some centres not stated),Potency,[1],inactive
same,Potency,[2],inactive
same,Potency,[3],inactive
CN(C)CCOC1=Cc2ccccc2Sc2ccc(Cl)cc21,Potency,[10],16.8 µM (active)
CCCCCCOC(=O)NC(=N)c1ccc(NCc2nc3cc(C(=O)N(CCC(=O)OCC)c4ccccn4)ccc3n2C)cc1,Potency,[1],18.6 µM (active)
same,Potency,[2],inactive
same,Potency,[3],inactive
CCCCCCCCCCCCCCCC[N+](C)(C)Cc1ccccc1,Potency,[1],0.75 µM (active)
same,Potency,[2],inactive
same,Potency,[3],inactive
Cc1cccc(N(C)C(=S)Oc2ccc3c(c2)C2CCC3C2)c1 (configuration not stated),Potency,[1],inactive
same,Potency,[2],inactive
same,Potency,[3],inactive
O=C(O)c1ccccc1Nc1cc(Cl)ccc1C(=O)O,Potency,[1],inactive
same,Potency,[2],inactive
CC(CC(C#N)(c1ccccc1)C(C)C)N(C)C (configuration not stated),Potency,[1],inactive
same,Potency,[2],inactive
same,Potency,[3],inactive
Cc1cc(CCCOc2c(C)cc(-c3noc(C(F)(F)F)n3)cc2C)on1,Potency,[4],inactive
CC(=O)OCC(=O)[C@@]1(O)[C@H](OC(C)=O)C[C@H]2[C@@H]3CCC4=CC(=O)C=C[C@]4(C)[C@@]3(F)[C@@H](O)C[C@@]21C,Potency,[10],0.0596 µM (active)
same,Potency,[2],inactive
NC(N)=NCCCCN=C(N)N,outcome,[9],inactive
same,Potency,[2],inactive
same,Potency,[3],inactive
COc1cc2c(cc1OC)C(=O)CC2,Potency,[10],inactive
C[N+]1(CC2COC(c3ccccc3)(c3ccccc3)O2)CCCCC1 (configuration not stated),Potency,[10],2.59 µM (active)
same,Potency,[2],inactive
same,Potency,[3],inactive
